From PubChem
Sampled rows, rich in hits. Any-hit rate of the full collection: about 6%.
D1 agonist – Allosteric Agonists of the Human D1 Dopamine Receptor: qHTS; D(1A) dopamine receptor (Homo sapiens), P21728; HEK293 T-REx D1 cells, calcium flux, agonist mode; activation, % at 2 µM; hit rate 1% among 360,000; AID 504660, 2011; in the data active = activation above about 30%; note: 0% is about no effect
Target sequence (P21728 whole entry, looked up): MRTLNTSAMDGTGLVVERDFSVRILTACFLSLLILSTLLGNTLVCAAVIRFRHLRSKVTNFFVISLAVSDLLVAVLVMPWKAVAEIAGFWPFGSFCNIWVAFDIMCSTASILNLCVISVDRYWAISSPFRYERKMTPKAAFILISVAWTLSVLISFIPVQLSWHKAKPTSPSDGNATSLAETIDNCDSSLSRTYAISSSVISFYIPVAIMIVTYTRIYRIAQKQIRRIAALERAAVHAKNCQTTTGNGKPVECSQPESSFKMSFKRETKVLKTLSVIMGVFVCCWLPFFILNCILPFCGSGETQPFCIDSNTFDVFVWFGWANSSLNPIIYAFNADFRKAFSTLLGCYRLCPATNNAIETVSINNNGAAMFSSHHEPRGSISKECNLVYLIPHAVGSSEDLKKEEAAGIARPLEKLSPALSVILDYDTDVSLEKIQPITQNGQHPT
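Inducible HEK293 T-REx D1 cells, force-coupled to calcium signalling, were plated at 4000 cells/well with tetracycline and held overnight at 30 C. After no-wash calcium dye loading, compound-evoked calcium rise over 180 s flagged agonists.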
D1 antag – Antagonist of Human D 1 Dopamine Receptor: qHTS | hit rate 3.2% among 360,000 | HEK293 TREx D1 cells, calcium flux, dopamine EC80; stronger effect = lower value | activity change, negative = inhibition, % at 10 µM; in the data active = activity change below about -30%; note: % is set by controls: 0 for no effect and ±100 for the full control effect
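HEK293 T-REx cells expressing inducible, force-coupled D1 receptor; no-wash Ca dye, 30–90 min RT. Cmpd → 180 s read at 1 Hz → EC80 DA → 180 s read.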
D1 potentiator – Potentiators of Human D1 Dopamine Receptor: qHTS; potentiation, % at 10 µM; D(1A) dopamine receptor (Homo sapiens), P21728; HEK293 TREx D1 cells, calcium flux, dopamine EC20 potentiation; hit rate 0.036% among 360,000; AID 504651, 2011; in the data active = potentiation above about 30%; note: 0% is about no effect
D3 antag – qHTS of D3 Dopamine Receptor Antagonist: qHTS; D(3) dopamine receptor (Homo sapiens), P35462; D3R cells, DiscoveRx beta-arrestin luminescence, antagonist mode; stronger effect = lower value; max response, negative = inhibition, %; hit rate 2.5% among 360,000; AID 652054, 2013; in the data active = max response below about -50%; inconclusive = no clear call, values can overlap the other calls; note: % is set by controls: 0 for no effect and ±100 for the full control effect
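Cells expressing the human receptor were seeded at 1500 cells/well, incubated overnight at 37 degrees C in 5% CO2, then exposed to library compounds with dopamine controls for 90 minutes at 37 degrees C before luminescent detection.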
DRD3 agonist – qHTS of D3 Dopamine Receptor Agonist: qHTS. D3R DiscoveRx beta-arrestin cells, luminescence, 90 min. D(3) dopamine receptor (Homo sapiens), P35462. max activation, %. AID 652048, 2013. hit rate 0.58% among 410,000; in the data active = max activation above about 30%; note: 0% is about no effect
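Agonist mode: compounds and dopamine controls were applied to plated cells for 90 min at 37 degrees C after an overnight attachment at 1500 cells/well. Luminescent read-out followed 30 - 60 minutes at room temperature with DiscoveRx detection reagent.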
* = called active by the depositor; ? = inconclusive; · = no result given.

SMILES | D1 agonist | D1 antag | D1 potentiator | D3 antag | DRD3 agonist
Cc1ccc2c(c1)-c1onc(C(=O)N(C)c3cccc(C(F)(F)F)c3)c1CO2 | 1 | 3 | -1 | · | -6
CC(C)(C)C(=O)/C(=C/c1ccncc1)n1cncn1 | 3 | -2 | 5 | -56* | -10
CCCc1nc2ccccc2n1CCOC | 0 | 3 | -4 | -8 | -2
Cc1ccc(C)c(S(=O)(=O)C(C#N)c2nc3ccccc3nc2N2CCOCC2)c1 (stereo not drawn) | 8 | 21 | -2 | 0 | 0
CCOc1ccc(-c2nnc(SCC(=O)NCc3ccccc3Cl)o2)cc1 | 6 | -18 | -3 | · | -11
COc1ccc(-c2cc(C(=O)N3CCN(c4ccccn4)CC3)c3ccccc3n2)cc1 | 0 | 13 | 1 | 17 | 33*
CCOC(=O)c1nnc(-c2ccc(C)cc2)nc1Sc1ccccc1Cl | 7 | 3 | -5 | -85* | 6
COc1ccc(CNc2nc3c(c(=O)n(C)c(=O)n3C)n2Cc2ccccc2Cl)cc1 | 2 | 2 | 1 | · | 7
COc1ccc(S(=O)(=O)N(C)CC(=O)N2CCOCC2)cc1 | 0 | -12 | -3 | 7 | 1
O=C1N/C(=C/c2cccs2)C(=O)N1Cc1ccccc1F | 3 | -5 | -3 | -25 | -6
O=C(NCCCN1CCCC1)[C@H](CSCc1ccccc1)N1Cc2ccccc2C1=O | 1 | -3 | 1 | -60* | -16
COc1ccccc1CNC(=O)c1cccc(S(=O)(=O)N2CCN(c3ccc(F)cc3)CC2)c1 | 2 | 15 | 8 | 2 | 5
O=S(=O)(c1cccc(Cl)c1)c1nnn2c1nc(NC1CCCC1)c1sccc12 | 6 | -72* | -8 | · | 8
COc1ccccc1N1CCN(CC(O)COCCOc2ccc(Br)cc2)CC1 (stereo not drawn) | 16 | -63* | -18 | -86* | -12
Fc1cc2[nH]c(=S)[nH]c2cc1Cl | 2 | -41* | -4 | -11 | 6
CCOc1ccc(NC(=O)Cn2c(=O)n(CC(=O)NCCc3ccccc3)c(=O)c3sccc32)cc1 | 0 | -10 | -1 | · | -7
COC(=O)c1ccccc1S(=O)(=O)N1CCC(C(=O)OCc2cccc(OC)c2OC)CC1 | 44* | -39* | -1 | 13 | 18
COC(=O)c1sccc1S(=O)(=O)N(CC(=O)Nc1c(C)cccc1C)c1ccc(C)c(C)c1 | 8 | -3 | 2 | · | -2
O=c1c2c(-c3ccccc3)csc2ncn1/N=C/c1ccc(O)c([N+](=O)[O-])c1 | 1 | -12 | -11 | -6 | -2
Cc1ccc(CNC(=O)CS(=O)Cc2nc(-c3ccccc3Cl)oc2C)cc1 (stereo not drawn) | 4 | -42* | 1 | -9 | -1
Cc1sc2ncn(CC(=O)NCC(=O)N(C)Cc3ccccc3)c(=O)c2c1C | 1 | -5 | 0 | 15 | 12
CCOC(=O)c1cccc(NC(=O)c2ccc(-n3cnnn3)cc2)c1 | · | · | · | -3 | 74*
CC1CCN(c2nc(-c3ccccc3)c(C#N)c(=O)[nH]2)CC1 | 1 | -39* | -8 | ? | -8
COC(=O)c1cc2occc2n1CC(=O)Nc1ccc(C(C)C)cc1 | -1 | -6 | -3 | · | -1
O=C(N/N=C/c1cc([N+](=O)[O-])ccc1O)c1cc(-c2ccccc2)nc2ccccc12 | 3 | 0 | -2 | 4 | 7
CCc1ccc(Cn2nnc(C(=O)Nc3cccc(C)c3)c2N)cc1 | 28 | 15 | · | ? | -12
CCOC(=O)COc1ccc2c(=O)c(-c3ccc(OC)c(OC)c3)c(C(=O)OCC)oc2c1 | -1 | -45* | -5 | 5 | 10
COc1ccc(S(=O)(=O)N(CCN2CCOCC2)Cc2cc(OC)ccc2OC)cc1 | 0 | 2 | -1 | -27 | 0
